The text below walks through data of article PMC4336329 (PLoS ONE, 2015).

Each structure is given as a SMILES string. In all, about 310,000 compounds went through this assay and about 14,000 (4.5%) showed an effect of 50% or more. The effect is printed as a negative number. The list comes from a sample in which strong results are over-represented; it also holds similar structures and randomly drawn compounds.
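Further: peak tail current of the secondary pulse compared with the same well before compound.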

In the assay the target is human ether-à-go-go-related gene (hERG) potassium channel (human, UniProt Q12809). As to the kind of experiment: primary screen, population patch clamp on CHO cells stably expressing hERG; higher = less effect of the substance.
human ether-à-go-go-related gene (hERG) potassium channel, sequence (Q12809 whole entry, looked up): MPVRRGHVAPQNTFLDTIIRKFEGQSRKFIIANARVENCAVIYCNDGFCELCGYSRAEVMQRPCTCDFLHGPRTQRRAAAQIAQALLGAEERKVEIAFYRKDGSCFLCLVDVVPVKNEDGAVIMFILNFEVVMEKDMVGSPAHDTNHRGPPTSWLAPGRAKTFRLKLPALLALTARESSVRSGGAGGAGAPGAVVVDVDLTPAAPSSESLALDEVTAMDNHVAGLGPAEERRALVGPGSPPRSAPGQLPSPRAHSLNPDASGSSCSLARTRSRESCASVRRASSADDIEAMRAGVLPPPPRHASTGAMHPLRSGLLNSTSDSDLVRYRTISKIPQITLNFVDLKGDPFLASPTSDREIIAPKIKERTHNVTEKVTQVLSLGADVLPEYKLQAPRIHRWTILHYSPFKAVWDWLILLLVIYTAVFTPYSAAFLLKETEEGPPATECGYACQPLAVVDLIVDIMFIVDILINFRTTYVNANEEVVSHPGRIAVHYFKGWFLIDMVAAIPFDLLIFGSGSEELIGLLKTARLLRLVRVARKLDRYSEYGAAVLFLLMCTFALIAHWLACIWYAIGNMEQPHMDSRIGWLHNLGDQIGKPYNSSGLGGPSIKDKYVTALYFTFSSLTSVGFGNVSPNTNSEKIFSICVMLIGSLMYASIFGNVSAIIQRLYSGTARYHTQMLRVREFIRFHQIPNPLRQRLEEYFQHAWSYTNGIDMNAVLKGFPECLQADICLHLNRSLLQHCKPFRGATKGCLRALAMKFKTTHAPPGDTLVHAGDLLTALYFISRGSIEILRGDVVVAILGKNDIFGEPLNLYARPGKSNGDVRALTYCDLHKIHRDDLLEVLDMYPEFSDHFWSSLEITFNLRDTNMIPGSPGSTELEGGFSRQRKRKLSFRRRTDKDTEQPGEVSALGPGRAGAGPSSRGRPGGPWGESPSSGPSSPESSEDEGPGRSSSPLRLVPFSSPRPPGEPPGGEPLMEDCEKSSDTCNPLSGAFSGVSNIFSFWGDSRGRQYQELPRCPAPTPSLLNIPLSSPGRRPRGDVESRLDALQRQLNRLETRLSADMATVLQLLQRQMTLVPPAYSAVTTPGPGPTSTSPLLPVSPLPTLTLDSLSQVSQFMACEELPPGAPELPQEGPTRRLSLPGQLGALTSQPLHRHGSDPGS
On to `CN(C)c1ccc(/C=N/NC(=O)c2ccc3c(c2)OCCO3)cc1`, for which the “hERG current change (%, negative = inhibition) at 10uM” value was 9.93%. For the compound `COc1ccc(NC(=O)CSc2nc3ccccc3c(=O)n2CCCN2CCOCC2)c(OC)c1`, the “hERG current change (%, negative = inhibition) at 10uM” value is given as -34.6%. Take `Cc1cccc(C(=O)NNC(=O)c2ccc(O)cc2)c1`: the “hERG current change (%, negative = inhibition) at 10uM” value came to -2.31%.

As to `Cc1ccc(NC(=O)CSc2nc3ccccc3c(=O)n2CCCC(=O)NCC2CCCO2)cc1` (stereo not drawn), the “hERG current change (%, negative = inhibition) at 10uM” value was -0.641%.

Take `O=[n+]1c2c(n([O-])c3cc(Br)ccc31)CCC2`: the “hERG current change (%, negative = inhibition) at 10uM” value is on record as -2.98%. In the case of `COc1cc(/C=N/N2CCCCC2)cc([N+](=O)[O-])c1O` it was 20.8%. Consider `O=C(c1cccc(C(=O)N2CCN(c3ccccc3F)CC2)n1)N1CCN(c2ccccc2F)CC1`, for which the “hERG current change (%, negative = inhibition) at 10uM” value is listed as -28.3%. In the case of `COc1ccc(C(=O)N2CCC(N3CCN(c4ccccc4)CC3)CC2)cc1.O=C(O)C(=O)O` it was -57.6%; in that of `CC(C)OCCCNc1ncnc2c1nc1n2CCCC1`, -72.6%; in that of `COCc1ccc(CN2CCCC(CO)(Cc3cccc(Cl)c3)C2)o1` (stereo not drawn), -46.1%. In the case of `O=C(CN1CCCC1)N1CCCc2ccccc21.O=C(O)C(=O)O` it was 13.8%. On to `Cc1nc(SCC(=O)c2c(N)n(C3CC3)c(=O)[nH]c2=O)[nH]c(=O)c1CCO`, for which the “hERG current change (%, negative = inhibition) at 10uM” value is 17%. Take `CCOc1ccccc1N1C(=O)NC(=O)C(CCc2ccncc2)(CCc2ccncc2)C1=O`: the “hERG current change (%, negative = inhibition) at 10uM” value was -29.6%. In the case of `CCOc1ccc(Cn2nnc(C(=O)NCc3ccccc3)c2N)cc1` it was 11.6%; in that of `Cl.O=C(CNCc1cccs1)Nc1ccc(S(=O)(=O)N2CCCCC2)cc1`, -70.9%; in that of `Cc1ccccc1-c1nc(CN2CCC(C(=O)NCCN3CCOCC3)CC2)c(C)o1`, -11.4%.

Turning to `COc1ccc(C(=O)/C=C/c2ccc(OC)c(CN3CCOCC3)c2)cc1`, the “hERG current change (%, negative = inhibition) at 10uM” value was -56.3%. For `COc1ccc(CN2CCC(n3nccc3NC(=O)C3CCCC3)CC2)c(OC)c1`, the “hERG current change (%, negative = inhibition) at 10uM” value is -73.2%.

Turning to `CCCCn1c(=O)c(C(=O)NCc2ccncc2)c(O)c2ccccc21`, the “hERG current change (%, negative = inhibition) at 10uM” value is listed as -44%. In the case of `N#Cc1ccc(NC(=O)CN2CCCCCC2)cc1Cl`, the “hERG current change (%, negative = inhibition) at 10uM” value is -21.3%. For the compound `O=C(COc1ccc(Cl)cc1)Nc1ccc(C(=O)NCc2cccnc2)cc1`, the “hERG current change (%, negative = inhibition) at 10uM” value is reported as -36.8%. As for `O=C(CN1CCN(S(=O)(=O)c2ccc(F)cc2)CC1)NC1CCCC1`, the “hERG current change (%, negative = inhibition) at 10uM” value stood at -8.45%. As for `CC(=O)c1c(N2CCOCC2)nc(=S)n(-c2ccc([N+](=O)[O-])cc2)c1C`, the “hERG current change (%, negative = inhibition) at 10uM” value was -46.2%. In the case of `Cc1ccc(-n2c(C)c3c(C)nnc(C)c3c2C)cc1C`, the “hERG current change (%, negative = inhibition) at 10uM” value is -34%. With `COc1ccc(Nc2cc(C)nc3ccc(OC)cc23)cc1`, the “hERG current change (%, negative = inhibition) at 10uM” value is -52.3%. Take `O=[N+]([O-])c1cc(CN2CCN(c3ccccc3)CC2)c(O)c2ncccc12`: the “hERG current change (%, negative = inhibition) at 10uM” value was determined as -7.8%. The same measure for `Cc1cc(Cl)c(OCCCCNC(C)(C)C)c(Br)c1.O=C(O)C(=O)O`: -40.7%; for `CNC(=O)c1c(NC(=O)c2ccc(S(=O)(=O)N3CCCC3)cc2)sc2c1CCN(C(C)C)C2`: 2.7%; for `O=C(O)CN1C(=O)/C(=C/c2ccccc2Br)Oc2ccccc21`: 4.16%. For the compound `Cc1cc(C)c(CN2CCC(n3nccc3NC(=O)C3CCCC3)CC2)cc1C`, the “hERG current change (%, negative = inhibition) at 10uM” value is on record as -70.7%. For `Cc1cc(NC(=O)c2cccc(S(=O)(=O)N3CCCCCC3)c2)n(-c2ccccn2)n1`, the “hERG current change (%, negative = inhibition) at 10uM” value was 13.4%. Regarding `COc1ccc(F)c(CN2CCC(n3nccc3NC(=O)CCCc3ccccc3)CC2)c1`, the “hERG current change (%, negative = inhibition) at 10uM” value is -86.7%. On to `COC(=O)c1[nH]c2cc(C)ccc2c1NC(=O)CN1CCN(C(=O)c2ccco2)CC1`, for which the “hERG current change (%, negative = inhibition) at 10uM” value is listed as -54.3%. For the compound `CC(=O)c1c(C)[nH]c(C(=O)OCc2cc(=O)n3cc(Br)ccc3n2)c1C`, the “hERG current change (%, negative = inhibition) at 10uM” value is reported as -3.69%. The same measure for `CC(=O)N(CCS(=O)(=O)c1ccc(Cl)cc1)Cc1cccs1`: -0.348%.

Turning to `CC1(C)CC(=O)C(C(c2ccc(Br)cc2)C2C(=O)CC(C)(C)CC2=O)C(=O)C1`, the “hERG current change (%, negative = inhibition) at 10uM” value was 0.769%. The same measure for `CS(=O)(=O)N1CCN(C2CCN(Cc3ccccc3)CC2)CC1`: -1.48%. In the case of `Cc1ccsc1-c1nc(CN(C)C(C2CC2)C2CC2)c(C)o1` it was -76%. With `CCOC(=O)c1cc(-c2ccc(C)cc2)n(CCC(=O)NCCCOC)c1C`, the “hERG current change (%, negative = inhibition) at 10uM” value is listed as -11.5%. Regarding `O=C(CCS(=O)(=O)c1ccccc1)N1CCN(c2cccc(C(F)(F)F)c2)CC1`, the “hERG current change (%, negative = inhibition) at 10uM” value was -43.1%. As to `Cc1ccccc1S(=O)(=O)Cc1ccc(C(=O)NCCN2CCCCC2C)o1` (stereo not drawn), the “hERG current change (%, negative = inhibition) at 10uM” value was determined as -39.3%. Regarding `CS(=O)(=O)N(CC(=O)NCCSCc1ccccc1Cl)c1ccccc1F`, the “hERG current change (%, negative = inhibition) at 10uM” value is -35.4%. In the case of `Oc1ccc[nH+]c1SCc1ccccc1.[Br-]` it was 12.7%. Turning to `COc1cc(CN2CCC(n3nccc3NC(=O)CCCc3ccccc3)CC2)ccc1F`, the “hERG current change (%, negative = inhibition) at 10uM” value is recorded as -66.5%. Take `CN(C1CCCCC1)S(=O)(=O)c1ccc2c(c1)c(=O)c(C(=O)NCCN1CCCC1)cn2C`: the “hERG current change (%, negative = inhibition) at 10uM” value is listed as -27.7%. In the case of `O=C(Cc1ccccc1)N1CCN=C1SCc1cccc([N+](=O)[O-])c1` it was -22.6%; in that of `NC(=O)C1CCCN(CC(=O)Nc2ccccc2C(=O)NC2CC2)C1` (stereo not drawn), -10.7%; in that of `CC(=O)N/C(=C/c1ccc(Cl)cc1)C(=O)NCCc1c[nH]c2ccccc12`, -20.8%.
